Rows were chosen to be rich in hits. Some 11% of all compounds tested hit in one or more screens of this group.
JMJD2A Tudor: qHTS Assay for Inhibitors of JMJD2A-Tudor Domain. AlphaScreen JMJD2A-Tudor / H3K4me3 peptide binding. Potency, µM (titrated, usually from 114 µM), for inactives: at the highest dose activity change, negative = inhibition, usual class: inhibitors. actives 4.4% (n = 390,000). AID 504339, 2011; note: % is set by controls: 0 for no effect and ±100 for the full control effect; nearly all actives have a fitted effect of over 50% in size
HP1b binding inh: HTS for Inhibitors of HP1-beta Chromodomain Interactions with Methylated Histone Tails; Chromobox protein homolog 1 (Homo sapiens), P83916; AlphaScreen HP1-beta / biotin-H3K9me3 peptide binding; Potency, µM (doses to about 114 µM), for inactives: at the highest dose activity change, negative = inhibition, hits mostly inhibitors; actives 0.56% (n = 390,000); AID 540317, 2011; note: nearly all actives have a fitted effect of over 70% in size
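Compound inhibition of the preformed complex between 50 nM HP1-beta and 50 nM biotinylated H3K9me3 peptide was read by AlphaScreen. Buffer was PBS pH 7.4 with 0.01% Tween-20. Incubations ran 30 min at room temperature, with 10 ug/mL donor/acceptor beads.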
BAZ2B inh: qHTS Assay for Inhibitors of BAZ2B; Bromodomain adjacent to zinc finger domain protein 2B (Homo sapiens), Q9UIF8; actives 4.4% (n = 360,000); AlphaScreen BAZ2B-H3K14Ac peptide displacement; AID 504333, 2011; Potency, µM (titrated, usually from 114 µM), without a hit: top-dose activity change, negative = inhibition, most hits filed as inhibitors; note: % is set by controls: 0 for no effect and ±100 for the full control effect; nearly all actives have a fitted effect of over 60% in size
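AlphaScreen displacement of biotin-H3(5-23)K14Ac peptide (50 nM final) from BAZ2B (50 nM final) in PBS pH 7.4, 0.01% Tween-20; complex preformed 30 min RT, then compounds (top 110 uM) 30 min RT, beads 20 min dark.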
L3MBTL1 inh: qHTS Assay for the Inhibitors of L3MBTL1 | Lethal(3)malignant brain tumor-like protein 1 (Homo sapiens), Q9Y468 | AlphaScreen L3MBTL1–H3K9me1 peptide binding | Potency, µM (highest dose often 57.1 µM), inactives show top-dose activity, negative = inhibition, hits mostly inhibitors | actives 0.66% (n = 230,000); note: % is set by controls: 0 for no effect and ±100 for the full control effect; nearly all actives have a fitted effect of over 60% in size
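L3MBTL1 (50 nM) pre-complexed 30 min with biotinylated H3(1-15)K9me1 peptide (75 nM), then compounds added for 30 min at room temperature; AlphaScreen streptavidin donor/nickel chelate acceptor beads (10 ug/mL final) read after 30 min dark incubation.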
G9a inh: qHTS Assay for Inhibitors of Histone Lysine Methyltransferase G9a; actives 8.8% (n = 350,000); AID 504332, 2011; Histone-lysine N-methyltransferase EHMT2 (Homo sapiens), Q96KQ7; Potency, µM (doses to about 102 µM), for inactives: at the highest dose activity, negative = inhibition, actives largely listed as inhibitors; G9a H3K9 monomethylation, AlphaScreen, 2 h; note: % is set by controls: 0 for no effect and ±100 for the full control effect; nearly all actives have a fitted effect of over 75% in size
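Signal arises when biotinylated H3K9 peptide, once monomethylated, bridges streptavidin donor and antibody-captured acceptor beads. Enzyme at 20 nM was preincubated 15 min with test compounds; peptide 500 nM and SAM 20 uM then reacted for 2 h.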
* = called active by the depositor; ? = inconclusive; / = no result shown; [ ] = remark or other dose. Calls come from the whole dose curve; as a rule, active = well fitted inhibition curve with a large enough effect; inconclusive = small, poorly fitted or top-dose-only effect; inactive = no such curve, though single readings can be large or run the other way. Potency is the fitted concentration of half-maximal effect.

SMILES | JMJD2A Tudor | HP1b binding inh | BAZ2B inh | L3MBTL1 inh | G9a inh
Cc1c(C(=O)Nc2ccc(F)cc2)oc2ccc(S(=O)(=O)N3CCCCCC3)cc12 | -19% | -16% | -7% | / | ?
CC(C)c1ccc(NC(=O)CN2C(=O)CSc3ccc(S(=O)(=O)N4CCCC4)cc32)cc1 | -26% | 32% | -16% | / | -18%[59 µM]
COc1cccc(/C=N/N2CCN(C)CC2)c1 | -26% | 3% | -5% | 12% | -8%[59 µM]
Cc1ccc(C)c(-n2c3nc(=O)[nH]c(=O)c-3cc3cc([N+](=O)[O-])ccc32)c1 | ? | -20% | -28% | ? | 10µM*
CC/C(=C\C(=O)c1cccnc1)Nc1ccc(C)c(C)c1 | 50µM* | ? | -54% | -14% | 40µM*
CCC1CN(C(=O)N2CCC(C(=O)NCc3ccc(C)o3)CC2)c2cc(C)ccc2O1 (centres undefined) | -26% | 22% | -23% | / | 45µM*
CC(=O)Nc1ccc(NC(=O)C(C)OC(=O)c2cccc(S(=O)(=O)N3CCCCCC3)c2)cc1 (centres undefined) | -2% | 17% | -36% | 0% | -10%
COc1cc(OC)c2c(-c3ccccc3)cc(=O)oc2c1C(CCN1CCCC(C)C1)c1ccc2c(c1)OCO2 (centres undefined) | 40µM* | -36% | ? | / | -26%[59 µM]
CN1CCN(C(c2ccc(F)cc2)c2sc3nc(-c4ccco4)nn3c2O)CC1 (centres undefined) | 7% | 39% | -5% | / | -5%[59 µM]
COC(=O)c1nn2c(C(F)(F)F)cc(-c3ccc(Br)o3)nc2c1Br | -35% | -6% | 8% | 2% | 45µM*
O=C(CN(c1cccc(C(F)(F)F)c1)S(=O)(=O)c1ccccc1)Nc1cccc(Cl)c1 | 3% | 59% | -2% | / | -5%[59 µM]
CC(C)c1ccc(/C=N/N2CCCCC2)cc1 | ? | 22µM* | 32µM* | -11% | 10µM*
O=C(Nc1ccc(N2CCN(C(=O)c3ccccc3)CC2)c(Cl)c1)c1ccc(Br)o1 | -25% | 33% | -35% | -10% | 45µM*
c1ccc(-c2nnc(CSc3ccc4c(c3)OCCO4)o2)cc1 | 9% | 58% | 25% | 6% | 28%
CCCCNC(=O)c1ccccc1C(=O)NCCCC | 14µM* | ? | 4% | 11% | 6%[59 µM]
O=C(Nc1nc(-c2ccccn2)cs1)C1CCCC1 | ? | -17% | 50µM* | ? | ?
CC(NC(=O)c1ccc(N2Cc3ccccc3Oc3ncccc32)s1)c1ccccc1 (centres undefined) | -2% | 38% | 3% | / | -1%[59 µM]
CCCCOc1ccc(C(=O)Nc2ccc(CN3CCOCC3)cc2)cc1 | 3% | 30% | 6% | 3% | 4%[59 µM]
CC(C)c1ccccc1OCC(O)CN1CCN(S(=O)(=O)c2ccc([N+](=O)[O-])cc2)CC1 (centres undefined) | 20µM* | ? | 40µM* | / | 35µM*
CCOC(=O)c1cnn(-c2cccc(F)c2)c1C1CCNCC1 | -8% | 24% | / | / | -50%[59 µM]
CCC(=O)OCCNc1cc(Sc2nc3ccccc3s2)c2nonc2c1[N+](=O)[O-] | -34% | ? | -33% | / | 2µM*
Cc1cc(C)n(-c2nc(Nc3ccccc3)nc(-n3nc(C)cc3C)n2)n1 | ? | 25% | 79µM* | -5% | ?
CC(C)CC[n+]1ccccc1/C=C/c1ccc(N(C)C)cc1 | -15% | 11% | -31% | / | 32µM*
CCOC(=O)c1cc(-c2ccccc2)n(CCCC(=O)Nc2ccc(C)c(Cl)c2)c1C | -20% | 24% | -8% | / | -34%[59 µM]
CC1(C)O[C@H]2[C@@H](O1)[C@@H](C(=O)Nc1ccccc1C(F)(F)F)O[C@@H]1OC(C)(C)O[C@@H]12 | -7% | 64% | -2% | / | 6%[59 µM]
Cc1ccc(NC(=O)C2CCCN(S(=O)(=O)c3ccc4c(c3)CCCC(=O)N4)C2)cc1N(C)C (centres undefined) | -26% | 32% | 3%[57.1 µM] | / | -31%[59 µM]

From PubChem BioAssay
